# Laboratory results from PubChem BioAssay AID651610 (Broad Institute, 2012).
# The whole screen tested about 360,000 compounds, of which about 3,900 (1.1%) were called active.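 Rule for the calls: active = mean replicate inhibition score of at least 50 and every replicate individually at or above 50; inconclusive = only one of the two criteria met; inactive = mean below 50 and not all replicates reaching 50.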 The entries come from a sample that favours actives as a whole.
# Test: inhibitors of HIV-1 Env-driven cell-cell fusion, primary screen, HeLa-JRFL effector, CEM21 target cells, luciferase (AID 651610);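 note: 0% = plate neutral controls and 100% = maraviroc near 300 nM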
# Conditions: stronger effect = higher value; at 16.7 µM unless noted
row,SMILES,inhibition
1,O=S(=O)(NCc1ccccc1)c1ccc(S(=O)(=O)N2CCCC2)cc1,-8.09% [at 12.3 µM] (inactive)
2,COc1ccc([Si](C)(C)[C@@H]2[C@@H](CCO)O[C@]3(C(=O)N(Cc4ccccc4)c4ccc(N5CCC5=O)cc43)[C@H]2C)cc1,15.1% (inactive)
3,CO[C@@H]1CN(C)C(=O)c2cc(NS(=O)(=O)c3ccc(C)cc3)ccc2OC[C@H](C)N(C(=O)NC(C)C)C[C@@H]1C,64.3% (active)
4,C[C@@H]1CN([C@@H](C)CO)C(=O)Cc2cc(NS(=O)(=O)c3cccs3)ccc2O[C@@H]1CN(C)C(=O)Nc1ccc(C(F)(F)F)cc1,0.927% (inactive)
5,CCN1C(=O)[C@@H]2[C@@H](c3ccc(-c4ccccc4)cc3)N3CCCC[C@@]3(C(=O)OC)[C@@H]2C1=O,-3.15% [at 12.3 µM] (inactive)
6,Nc1ccn(CC(=O)N2CCN(c3ccccn3)CC2)c(=O)n1,15.1% [at 12.3 µM] (inactive)
7,CNC[C@H]1Oc2cc(-c3ccc(OC)cc3)ccc2S(=O)(=O)N([C@H](C)CO)C[C@@H]1C,1.64% (inactive)
8,C[C@H]1CN([C@@H](C)CO)C(=O)c2cc(NC(=O)Nc3cccc4ccccc34)ccc2O[C@@H]1CN(C)C,3.97% (inactive)
9,COc1ccc(C(CCNCc2ccccc2F)c2ccc(F)cc2)cc1 (stereo not given),-1.51% [at 12.3 µM] (inactive)
10,CO[C@H]1CN(C)C(=O)c2cc(NC(=O)C3CC3)ccc2OC[C@@H](C)N(CCc2ccccc2)C[C@H]1C,-0.128% (inactive)
11,C[C@@H]1CCCCO[C@H](CN(C)Cc2ccccc2)[C@@H](C)CN([C@H](C)CO)C(=O)c2cc(NS(C)(=O)=O)ccc2O1,-1.64% (inactive)
12,CCCC(=O)Nc1ccc2c(c1)OC[C@@H](C)N(CC1CCOCC1)C[C@H](C)[C@H](OC)CN(C)C2=O,-7.57% (inactive)
13,C[C@@H]1CN([C@@H](C)CO)C(=O)c2c(c3ccccc3n2C)-c2ccccc2CO[C@@H]1CN(C)S(=O)(=O)CC(F)(F)F,-10.3% (inactive)
14,CCCCCCSc1ccc([C@@H]2[C@@H]3C(=O)N(CC)C(=O)[C@@H]3[C@]3(C(=O)OC)CCCCN23)cc1OC,73.2% [at 12.3 µM] (active)
15,CN1C(=O)c2cc(NC(=O)Cc3cccs3)ccc2OC[C@@H]2O[C@@H](CC(=O)N[C@@H]3CCN(Cc4ccccc4)C3)CC[C@H]21,-14% (inactive)
16,C[C@@H]1CN([C@@H](C)CO)C(=O)c2cc(NC(=O)c3ccncc3)ccc2O[C@@H]1CN(C)Cc1ccncc1,85.6% (active)
17,Cc1nc(Nc2ccc(S(=O)(=O)N3CCCC3)cc2)c2nnn(Cc3ccccc3)c2n1,11.3% [at 12.3 µM] (inactive)
18,O=C(Nc1cc(Cl)cc(Cl)c1)N[C@H]1CC[C@@H](CCNS(=O)(=O)c2cccc(F)c2)O[C@H]1CO,0.313% (inactive)
19,CNS(=O)(=O)c1cccc(C(=O)NC2CCCc3ccccc32)c1 (stereo not given),15.1% [at 12.3 µM] (inactive)
20,C[C@H](CO)N1C[C@H](C)[C@H](CN(C)C(=O)c2ccncc2)OCc2ccccc2-c2c(n(C)c3ccccc23)C1=O,59.8% (active)

row,SMILES,inhibition
1,C[C@@H]1CN([C@@H](C)CO)C(=O)c2cc(-c3cncnc3)cnc2O[C@@H]1CN(C)Cc1ccncc1,1.5% (inactive)
2,CO[C@H]1CN(C)C(=O)c2cc(NC(=O)C3CCCC3)ccc2OC[C@@H](C)N(C(=O)CC2CC2)C[C@@H]1C,-11.3% (inactive)
3,Cc1ccc(S(=O)(=O)N(C)C[C@@H]2OCCCC[C@H](C)Oc3ccc(NS(=O)(=O)c4cn(C)cn4)cc3C(=O)N([C@H](C)CO)C[C@@H]2C)cc1,-30.7% (inactive)
4,COc1ccc(NC(=O)Nc2ccc3c(c2)C(=O)N([C@@H](C)CO)C[C@H](C)[C@@H](CN(C)S(=O)(=O)c2ccc(Cl)cc2)O3)cc1,7.85% (inactive)
5,C[C@H](CO)N1C[C@H](C)[C@@H](CN(C)S(=O)(=O)c2cn(C)cn2)OCCCC[C@H](C)Oc2ccc(NC(=O)Cc3ccccc3)cc2C1=O,-9.54% (inactive)
6,C[C@@H]1CN([C@H](C)CO)C(=O)Cc2cc(NC(=O)Nc3ccc(F)cc3)ccc2O[C@@H]1CN(C)C(=O)Nc1ccc2c(c1)OCO2,8.43% (inactive)
7,C[C@H]1CN([C@@H](C)CO)S(=O)(=O)c2ccc(C3=CCCC3)cc2O[C@@H]1CN(C)Cc1ccccc1,18.3% (inactive)
8,CO[C@H]1CN(C)C(=O)c2ccc(NC(C)=O)cc2OC[C@@H](C)N(C(=O)c2ccccn2)C[C@@H]1C,4.28% (inactive)
9,COc1ccc(C(O)c2nc(-c3ccc4c(c3)OCO4)cs2)cc1 (stereo not given),-6.46% [at 12.3 µM] (inactive)
10,CO[C@H]1CN(C)C(=O)c2cc(NC(=O)c3ccccc3)ccc2OC[C@H](C)NC[C@H]1C,-18.7% (inactive)
11,Cc1ccc(S(=O)(=O)N(C)C[C@H]2Oc3ccc(NC(=O)CCC(F)(F)F)cc3C(=O)N([C@@H](C)CO)C[C@H]2C)cc1,9.23% (inactive)
12,C[C@@H]1CN([C@@H](C)CO)C(=O)c2cc(-c3ccccc3F)cnc2O[C@H]1CN(C)C(=O)C1CC1,15% (inactive)
13,Cc1cc(C)c2cc(CN(Cc3nnnn3Cc3ccc(F)cc3)C3CCCC3)c(=O)[nH]c2c1,84.5% [at 12.3 µM] (active)
14,C/C=C/c1cnc2c(c1)C(=O)N([C@@H](C)CO)C[C@H](C)[C@@H](CN(C)C(=O)C1CC1)O2,10.3% (inactive)
15,Cc1ccccc1-n1cc(CNC(=O)C2CCC(=O)N(C3CC3)C2)cn1 (stereo not given),5.76% [at 12.3 µM] (inactive)
16,CC(C)NC(=O)N(C)C[C@@H]1Oc2ncc(C#Cc3ccncc3)cc2C(=O)N([C@@H](C)CO)C[C@@H]1C,-8.31% (inactive)
17,CCOC(=O)C1=C(CN2CCc3ccccc32)NC(=O)NC1c1ccc(Cl)cc1 (stereo not given),58% [at 12.3 µM] (active)
18,Cc1noc(C)c1NC(=O)N(C)C[C@H]1Oc2ccc(NC(=O)Cn3cnnn3)cc2CC(=O)N([C@H](C)CO)C[C@@H]1C,-12.7% (inactive)
19,CC1CCN(C(=O)COC(=O)c2cc(S(=O)(=O)N3CCOCC3)ccc2Cl)CC1,5.19% [at 12.3 µM] (inactive)
20,COC(=O)[C@@]12C[C@@H](CC(=O)NCc3cccc(C(F)(F)F)c3)C(=O)N(Cc3ccco3)C1=CCC(C)(C)C2,74.9% [at 12.3 µM] (active)
